# Measured values reported in PubChem BioAssay (NCATS).
# Results filed as inconclusive are left out. Entries that show only a call come without a potency. The source made the active and inactive calls. Unless noted, the call rests on the fitted dose curve; in most records, active means well fitted curve in the direction sought with a large enough effect; inconclusive means small, poorly fitted or top-dose-only effect, or another doubt; inactive means no such curve, though single readings can be large; an effect the other way counts as inactive or inconclusive.
# Legend:
# [1] = qHTS assay for measurement of the activity of small molecule inhibitors on Zika virus induced Caspase-3 activity in human iPSC derived neural progenitor cells (hNPCs) (AID 1224857); further: nearly all actives have a fitted effect of over 65% in size
# Method in brief: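 Quantitative HTS format: human iPSC neural progenitors, 1 h compound pretreatment, ZIKV 2 FFU/cell for 6 h at 37 C. Percent inhibition derived from luminescent caspase-3/7 signal between uninfected and infected controls.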
# [2] = qHTS assay for measurement of the activity of small molecule inhibitors on Zika virus induced Caspase-3 activity in human astrocytoma cells (AID 1224859)
# Method in brief: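 Readout is luminescence from Caspase-Glo 3/7 added after a 6 h ZIKV infection (2 FFU/cell) of compound-pretreated (1 h) SNB-19 cells; data expressed as % inhibition versus uninfected and infected wells.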
# [3] = Natriuretic polypeptide receptor (hNpr1) antagonism - Pilot counterscreen GloSensor control cell line (AID 1347045; calls by dose curve; further: potency means the concentration at half of the fitted maximal effect)
# Method in brief: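 This counterscreen uses HEK293 cells expressing the GIP/pGS-40F cGMP biosensor. Compound-treated cells are challenged with 50 uM sodium nitroprusside, and the luciferase signal is compared before and after stimulation.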
# [4] = molecular target: Atrial natriuretic peptide receptor 1 (Homo sapiens) (UniProt P16066); test: Natriuretic polypeptide receptor (hNpr1) antagonism - Pilot screen (AID 1347049; calls by dose curve;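 further: agonist-evoked cGMP luminescence read 20 min after hNppA addition; series mostly up to about 58 µM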)
# Chain of Atrial natriuretic peptide receptor 1 (Homo sapiens) (P16066 whole entry, looked up): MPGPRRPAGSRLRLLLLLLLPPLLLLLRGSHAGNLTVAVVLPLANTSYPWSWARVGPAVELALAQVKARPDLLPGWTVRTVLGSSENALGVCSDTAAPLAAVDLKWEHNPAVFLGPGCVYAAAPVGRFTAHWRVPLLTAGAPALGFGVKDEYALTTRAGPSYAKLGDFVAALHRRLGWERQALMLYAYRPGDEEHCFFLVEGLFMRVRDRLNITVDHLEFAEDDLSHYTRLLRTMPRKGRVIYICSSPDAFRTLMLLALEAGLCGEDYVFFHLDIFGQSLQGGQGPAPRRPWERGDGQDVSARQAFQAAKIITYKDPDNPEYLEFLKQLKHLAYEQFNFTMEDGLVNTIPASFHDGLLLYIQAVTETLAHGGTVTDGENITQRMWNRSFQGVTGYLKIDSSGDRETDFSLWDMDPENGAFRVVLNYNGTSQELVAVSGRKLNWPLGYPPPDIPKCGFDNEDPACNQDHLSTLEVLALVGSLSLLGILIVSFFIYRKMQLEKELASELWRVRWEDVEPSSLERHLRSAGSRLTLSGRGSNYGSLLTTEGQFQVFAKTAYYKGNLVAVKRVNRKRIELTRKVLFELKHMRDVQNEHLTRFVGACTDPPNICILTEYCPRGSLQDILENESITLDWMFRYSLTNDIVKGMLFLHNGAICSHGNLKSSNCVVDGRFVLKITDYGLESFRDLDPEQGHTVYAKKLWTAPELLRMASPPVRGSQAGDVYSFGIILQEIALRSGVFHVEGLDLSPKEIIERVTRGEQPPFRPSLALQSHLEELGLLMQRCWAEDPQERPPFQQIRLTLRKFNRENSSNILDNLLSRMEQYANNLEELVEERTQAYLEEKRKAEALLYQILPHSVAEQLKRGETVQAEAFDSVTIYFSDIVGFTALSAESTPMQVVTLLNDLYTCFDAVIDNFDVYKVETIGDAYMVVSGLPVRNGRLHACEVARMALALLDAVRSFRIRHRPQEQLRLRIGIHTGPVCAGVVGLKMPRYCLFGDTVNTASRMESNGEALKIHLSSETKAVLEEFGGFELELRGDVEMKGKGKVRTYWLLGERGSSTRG
# Method in brief: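 Readout is cGMP-driven firefly luciferase luminescence in HEK293 cells carrying hNpr1 and a PDE5-domain GloSensor, read before and 20 min after 0.1 nM hNppA stimulation. Cells had 2% substrate reagent for 2 h and test compound for 30 min.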
# [5] = molecular target: Atrial natriuretic peptide receptor 2 (Homo sapiens) (UniProt P20594); test: Natriuretic polypeptide receptor (hNpr2) antagonism - Pilot subtype selectivity assay (AID 1347050; calls by dose curve)
# Chain of Atrial natriuretic peptide receptor 2 (Homo sapiens) (P20594 whole entry, looked up): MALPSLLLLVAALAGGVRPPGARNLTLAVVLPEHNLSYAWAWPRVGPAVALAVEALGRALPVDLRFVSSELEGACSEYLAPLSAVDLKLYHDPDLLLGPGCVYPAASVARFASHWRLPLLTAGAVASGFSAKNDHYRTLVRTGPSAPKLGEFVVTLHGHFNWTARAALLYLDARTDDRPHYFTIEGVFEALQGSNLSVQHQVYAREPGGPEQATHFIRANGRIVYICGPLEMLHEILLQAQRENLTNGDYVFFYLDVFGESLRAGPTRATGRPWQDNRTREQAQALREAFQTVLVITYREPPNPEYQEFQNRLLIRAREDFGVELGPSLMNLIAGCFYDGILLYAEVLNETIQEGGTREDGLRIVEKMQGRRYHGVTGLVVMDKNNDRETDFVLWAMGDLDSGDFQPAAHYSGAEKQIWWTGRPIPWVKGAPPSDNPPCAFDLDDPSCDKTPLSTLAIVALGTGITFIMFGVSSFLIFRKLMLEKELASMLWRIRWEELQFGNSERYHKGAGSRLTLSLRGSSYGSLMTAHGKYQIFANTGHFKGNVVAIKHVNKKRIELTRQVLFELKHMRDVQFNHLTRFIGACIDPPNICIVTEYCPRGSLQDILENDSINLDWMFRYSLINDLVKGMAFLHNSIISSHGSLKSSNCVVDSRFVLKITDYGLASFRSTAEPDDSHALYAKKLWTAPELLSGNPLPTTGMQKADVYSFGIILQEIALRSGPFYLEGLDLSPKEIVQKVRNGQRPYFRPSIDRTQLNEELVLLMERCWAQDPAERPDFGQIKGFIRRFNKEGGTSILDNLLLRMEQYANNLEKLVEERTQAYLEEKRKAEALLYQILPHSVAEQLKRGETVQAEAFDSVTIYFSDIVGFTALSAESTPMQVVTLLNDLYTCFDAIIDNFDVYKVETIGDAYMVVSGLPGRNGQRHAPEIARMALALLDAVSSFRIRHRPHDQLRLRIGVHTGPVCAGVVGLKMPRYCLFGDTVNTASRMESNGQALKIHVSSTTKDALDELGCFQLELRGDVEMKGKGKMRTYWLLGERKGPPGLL
# Method in brief: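 Pilot selectivity screen against hNpr2: HEK293 cGMP-sensor cells are treated with LOPAC1280 compounds, then with hNppC peptide at 1 nM final. The cGMP-driven luminescence change over 20 min at room temperature is the read-out.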
# [6] = NS1 protein of Zika virus - qHTS assay to identify small molecule inhibitors in human HEK 293 cells (AID 1347053); further: series mostly up to about 46 µM; nearly all actives have a fitted effect of over 55% in size
# Method in brief: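 Following 20 h seeding, HEK 293 cells took compound, then 1 h later ZIKV MR766 (MOI = 0.5). Incubation ran 24 h at 37 C before TR-FRET detection of NS1; a drop in signal indicates inhibition.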
# [7] = molecular target: T1, Tyrosine-protein phosphatase non-receptor type substrate 1 (Homo sapiens) + Leukocyte surface antigen CD47 (Homo sapiens) (UniProt P78324+Q08722); test: CD47-SIRPalpha protein protein interaction - LANCE assay qHTS validation (AID 1347057; active means well fitted curve in the direction sought with a large enough effect in the signal ratio, with a control signal flat, not every such curve was filed as active; the % refers to the signal ratio; further: series mostly up to about 38 µM)
# T1 sequence (P78324 whole entry, looked up): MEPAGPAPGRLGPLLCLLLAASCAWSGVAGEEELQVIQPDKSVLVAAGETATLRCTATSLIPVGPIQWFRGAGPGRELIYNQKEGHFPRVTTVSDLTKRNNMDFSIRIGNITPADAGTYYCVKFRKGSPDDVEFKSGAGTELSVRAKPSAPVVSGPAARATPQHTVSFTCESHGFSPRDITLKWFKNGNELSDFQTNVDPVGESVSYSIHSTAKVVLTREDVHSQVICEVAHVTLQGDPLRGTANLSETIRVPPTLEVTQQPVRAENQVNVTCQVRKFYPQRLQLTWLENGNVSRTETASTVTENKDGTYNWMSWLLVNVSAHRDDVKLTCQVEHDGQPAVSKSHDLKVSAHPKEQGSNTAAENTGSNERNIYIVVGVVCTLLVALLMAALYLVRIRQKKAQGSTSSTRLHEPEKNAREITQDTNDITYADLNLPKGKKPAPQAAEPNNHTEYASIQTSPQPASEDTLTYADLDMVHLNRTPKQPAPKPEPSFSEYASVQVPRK
# T1 sequence (Q08722 whole entry, looked up): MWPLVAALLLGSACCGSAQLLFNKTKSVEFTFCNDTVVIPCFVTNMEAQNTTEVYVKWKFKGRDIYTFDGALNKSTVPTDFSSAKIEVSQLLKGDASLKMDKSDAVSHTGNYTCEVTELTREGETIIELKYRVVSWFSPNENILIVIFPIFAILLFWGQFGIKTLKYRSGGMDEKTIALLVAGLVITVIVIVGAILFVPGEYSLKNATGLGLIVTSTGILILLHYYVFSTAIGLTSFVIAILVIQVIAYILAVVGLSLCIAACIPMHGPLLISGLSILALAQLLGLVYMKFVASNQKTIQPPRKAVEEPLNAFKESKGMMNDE
# Method in brief: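 First, His-tagged CD47 and Eu-labelled anti-His antibody met the compound for 30 min; next, site-specifically biotinylated SIRPalpha was added for 30 min; finally streptavidin-APC was added before reading the TR-FRET ratio.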
# [8] = molecular target: T1, Tyrosine-protein phosphatase non-receptor type substrate 1 (Homo sapiens) + Leukocyte surface antigen CD47 (Homo sapiens); test: CD47-SIRPalpha protein protein interaction - HTRF assay qHTS validation (AID 1347058; active means well fitted curve in the direction sought with a large enough effect in the signal ratio, not every such curve was filed as active; the % refers to the signal ratio;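 further: recombinant soluble extracellular CD47 with His tag and biotinylated SIRPalpha domains; series mostly up to about 38 µM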)
# Method in brief: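 TR-FRET read (Ch1/Ch2 ratio) of soluble extracellular CD47 and Avi-biotinylated SIRPalpha domains in PBS pH 7.4 with 0.05% IGEPAL; 7-point compound titration. Sequential 30 min room-temperature steps; non-biotinylated SIRPalpha as control inhibitor.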
# [9] = molecular target: T1, Tyrosine-protein phosphatase non-receptor type substrate 1 (Homo sapiens) + Leukocyte surface antigen CD47 (Homo sapiens); test: CD47-SIRPalpha protein protein interaction - Alpha assay qHTS validation (AID 1347059);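 further: bead proximity luminescence from CD47 binding SIRPalpha after compound preincubation with SIRPalpha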
# Method in brief: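 Binding is measured by AlphaScreen proximity: Ni-NTA acceptor beads capture His-CD47, streptavidin donor beads capture biotin-SIRPalpha. Each of three additions (SIRPalpha with compound, CD47, beads) incubates 30 min at room temperature protected from light.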
# [10] = molecular target: Parathyroid hormone/parathyroid hormone-related peptide receptor (Homo sapiens) (UniProt Q03431); test: qHTS for PTHR1 Agonists: Optimization Screen against the NCGC LOPAC library (AID 1347079);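 further: GloSensor cAMP luminescence in HEK-293 GP2 cells expressing human PTHR1 with IBMX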
# Chain of Parathyroid hormone/parathyroid hormone-related peptide receptor (Homo sapiens) (Q03431 whole entry, looked up): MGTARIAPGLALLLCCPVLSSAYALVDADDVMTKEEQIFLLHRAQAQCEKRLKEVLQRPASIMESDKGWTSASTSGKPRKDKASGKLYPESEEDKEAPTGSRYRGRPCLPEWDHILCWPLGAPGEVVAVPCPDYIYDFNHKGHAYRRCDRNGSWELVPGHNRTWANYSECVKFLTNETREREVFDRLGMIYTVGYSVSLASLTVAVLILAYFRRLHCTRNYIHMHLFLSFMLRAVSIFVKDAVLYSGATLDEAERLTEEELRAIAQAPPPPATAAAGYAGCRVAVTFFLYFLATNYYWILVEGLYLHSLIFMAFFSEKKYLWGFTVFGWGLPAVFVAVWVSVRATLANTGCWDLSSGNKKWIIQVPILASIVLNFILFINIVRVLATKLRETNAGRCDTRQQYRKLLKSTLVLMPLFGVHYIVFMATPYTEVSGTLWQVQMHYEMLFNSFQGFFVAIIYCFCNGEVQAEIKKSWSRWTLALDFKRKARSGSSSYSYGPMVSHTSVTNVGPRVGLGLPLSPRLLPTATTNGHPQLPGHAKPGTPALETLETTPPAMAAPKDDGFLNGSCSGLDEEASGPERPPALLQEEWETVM
# Method in brief: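 Compounds were tested across a qHTS titration. PTHR1-expressing GP2 cells report cAMP rises via GloSensor luminescence after 1 hr compound exposure at 37C with IBMX present.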
# [11] = molecular target: N-terminal Xaa-Pro-Lys N-methyltransferase 1 (Homo sapiens) (UniProt Q9BV86); test: qHTS Assay for Inhibitors of N-terminal methyltransferase 1 (NTMT1): LOPAC validation of the NTMT1 SAHH-coupled ThioGlo3 Assay (AID 1347143);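 further: SAH from peptide methylation measured as thiol fluorescence via SAHH coupling and ThioGlo3; nearly all actives have a fitted effect of over 70% in size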; further: potency means the concentration at half of the fitted maximal effect
# Chain of N-terminal Xaa-Pro-Lys N-methyltransferase 1 (Homo sapiens) (Q9BV86 whole entry, looked up): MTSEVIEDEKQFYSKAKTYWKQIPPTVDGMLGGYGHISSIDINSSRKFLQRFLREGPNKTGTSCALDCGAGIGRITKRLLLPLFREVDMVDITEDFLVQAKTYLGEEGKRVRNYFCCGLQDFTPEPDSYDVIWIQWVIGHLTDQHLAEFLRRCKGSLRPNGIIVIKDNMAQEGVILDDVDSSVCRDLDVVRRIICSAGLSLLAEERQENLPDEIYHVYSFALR
# Method in brief: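 Inhibition of NTMT1 methylation of peptide SPKRIA is followed by converting SAH with SAHH and labelling the released thiol with ThioGlo3. Plates are read at 340/450nm before and 30 min after reagent addition, both at room temperature.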
# [12] = test system: Zika virus NS2B-NS3 protease (unlinked); test: Optimization of GU AMC qHTS for Zika virus inhibitors: Unlinked NS2B-NS3 protease assay (AID 1347151); further: nearly all actives have a fitted effect of over 80% in size; further: potency means the concentration at half of the fitted maximal effect
# Method in brief: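 In this qHTS, compounds acted on 25 nM unlinked Zika NS2B–NS3 in pH 8.0 Tris/Tween buffer. Cleavage of an AMC peptide ran 15 min at room temperature, to about 20% conversion.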
# Furin (Homo sapiens) = Furin (Homo sapiens) (UniProt P09958); test: Furin counterscreen qHTS for Zika virus inhibitors (AID 1347149); further: potency means the concentration at half of the fitted maximal effect; nearly all actives have a fitted effect of over 70% in size
# Chain of Furin (Homo sapiens) (P09958 whole entry, looked up): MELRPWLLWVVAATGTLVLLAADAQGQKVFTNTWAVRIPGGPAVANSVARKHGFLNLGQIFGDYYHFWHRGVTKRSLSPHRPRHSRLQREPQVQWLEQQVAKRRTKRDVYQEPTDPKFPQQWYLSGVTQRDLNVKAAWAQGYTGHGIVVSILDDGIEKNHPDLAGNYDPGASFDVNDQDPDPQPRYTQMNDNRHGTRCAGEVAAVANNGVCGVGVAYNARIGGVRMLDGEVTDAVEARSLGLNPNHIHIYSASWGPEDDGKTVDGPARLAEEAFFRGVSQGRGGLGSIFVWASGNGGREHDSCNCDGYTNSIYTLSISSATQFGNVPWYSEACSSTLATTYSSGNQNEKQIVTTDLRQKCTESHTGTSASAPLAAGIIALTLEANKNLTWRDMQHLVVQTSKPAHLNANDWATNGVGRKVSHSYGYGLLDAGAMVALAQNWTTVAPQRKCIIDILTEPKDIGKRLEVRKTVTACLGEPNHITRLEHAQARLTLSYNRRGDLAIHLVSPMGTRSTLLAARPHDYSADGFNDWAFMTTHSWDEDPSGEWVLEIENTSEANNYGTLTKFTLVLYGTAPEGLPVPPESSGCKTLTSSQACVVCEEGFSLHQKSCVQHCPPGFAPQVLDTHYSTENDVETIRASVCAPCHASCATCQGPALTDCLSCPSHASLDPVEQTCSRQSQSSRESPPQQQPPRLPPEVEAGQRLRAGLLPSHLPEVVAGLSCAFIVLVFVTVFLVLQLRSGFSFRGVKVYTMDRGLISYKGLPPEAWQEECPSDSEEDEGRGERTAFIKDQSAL
# Method in brief: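 Fluorogenic cleavage of BOC-RVRR-AMC (2 microM final, Km ~15 µM) was monitored (ex 340, em 450 nm) at 37C after 15 min RT preincubation of 5 nM furin with compounds in HEPES pH 7.0 buffer with CaCl2 and Triton X-100. Percent inhibition was fitted to a 4-parameter Hill curve.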
# [13] = test system: Zika virus NS2B-NS3 protease (linked construct); test: Confirmatory screen NINDS AMC qHTS for Zika virus inhibitors (AID 1347152); further: potency means the concentration at half of the fitted maximal effect; nearly all actives have a fitted effect of over 70% in size
# Method in brief: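 Concentration-response confirmation used the NINDS linked protease (NS2B hydrophilic domain joined to NS3 protease domain), 1 nM, with a 15-min compound preincubation. Substrate, Nle-KRR-AMC at 10 microM, was read by UV fluorescence before and after 15 min.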
# [14] = test system: Zika virus NS2B-NS3 protease (unlinked complex); test: Confirmatory screen GU AMC qHTS for Zika virus inhibitors (AID 1347153);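 further: enzyme at 25 nM with substrate at 10 µM below its Km of 18.3 µM; potency means the concentration at half of the fitted maximal effect; nearly all actives have a fitted effect of over 70% in size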
# Method in brief: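 Fluorescence change (ex 340/em 450 nm) over 15 min, ~20% substrate conversion, normalized to no-inhibitor and no-enzyme controls, then Hill-fitted. Unlinked protease at 25 nM; AMC peptide 10 µM.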
Structure (SMILES),Potency [1],Potency [2],Potency [3],Potency [4],Potency [5],Potency [6],Potency [7],outcome [8],Potency [9],Potency [10],Potency [11],Potency [12],Potency (Furin (Homo sapiens)),Potency [13],Potency [14]
O=c1onc2n1-c1cc(Br)ccc1OC2,inactive,inactive,0.131 µM (active),inactive,inactive,inactive,inactive,inactive,inactive,inactive,inactive,inactive,–,–,–
Cn1c(=O)[nH]c2ncn(C)c2c1=O,inactive,inactive,inactive,inactive,inactive,inactive,inactive,inactive,inactive,inactive,inactive,inactive,–,–,–
CCSC(=N)N,inactive,inactive,inactive,inactive,inactive,inactive,inactive,inactive,inactive,inactive,inactive,inactive,–,–,–
OC[C@H]1O[C@@H](n2cnc3cncnc32)[C@H](O)[C@@H]1O,inactive,inactive,inactive,inactive,inactive,inactive,inactive,inactive,inactive,inactive,3.16 µM (active),inactive,–,–,–
O=C(O)c1cc(=O)cc(C(=O)O)[nH]1,inactive,inactive,inactive,inactive,inactive,inactive,inactive,inactive,inactive,inactive,inactive,inactive,–,–,–
C=CC[C@H](N)C(=O)O,inactive,inactive,inactive,inactive,inactive,inactive,inactive,inactive,inactive,inactive,inactive,inactive,–,–,–
OC[C@H]1NC[C@@H](O)[C@@H]1O,inactive,inactive,inactive,inactive,inactive,inactive,inactive,inactive,inactive,inactive,inactive,inactive,–,–,–
O=C(O)c1cc2cc(F)ccc2[nH]1,inactive,inactive,inactive,inactive,inactive,inactive,inactive,inactive,inactive,inactive,56.2 µM (active),26.7 µM (active),–,–,–
O=C(O)CCC/C=C\C[C@@H]1[C@@H](/C=C/[C@H](O)C2Cc3ccccc3C2)[C@@H](F)C[C@@H]1O,inactive,inactive,inactive,inactive,inactive,inactive,inactive,inactive,inactive,inactive,inactive,inactive,–,–,–
COc1cc(C(O)CO)ccc1O (stereo not given),inactive,inactive,inactive,inactive,inactive,inactive,inactive,inactive,inactive,inactive,inactive,inactive,–,–,–
C/C(=C\c1ccc(C(=O)O)cc1)c1ccc2c(c1)C(C)(C)CCC2(C)C,inactive,inactive,inactive,inactive,inactive,inactive,inactive,inactive,inactive,inactive,–,10.6 µM (active),21.5 µM (active),24.1 µM (active),24.1 µM (active)
CC(/C=C/c1cccc(Oc2ccc(F)cc2)c1)N(O)C(N)=O (stereo not given),inactive,inactive,inactive,inactive,inactive,inactive,inactive,inactive,inactive,inactive,inactive,inactive,–,–,–
CN(CC[C@@H](Oc1ccc(C(F)(F)F)cc1)c1ccccc1)CC(=O)O,inactive,inactive,inactive,inactive,inactive,inactive,inactive,inactive,inactive,inactive,inactive,inactive,–,–,–
O=C(c1ccc2c(c1)OCCO2)N1CCCCC1,inactive,inactive,inactive,inactive,inactive,inactive,inactive,inactive,inactive,inactive,inactive,inactive,–,–,–
Cn1ccnc1,inactive,inactive,inactive,inactive,inactive,inactive,inactive,inactive,inactive,inactive,inactive,inactive,–,–,–
COC(=O)[C@H](NC(=O)c1cc(-c2ccccc2)nc2ccccc12)c1ccccc1,inactive,inactive,inactive,inactive,inactive,inactive,inactive,inactive,inactive,inactive,56.2 µM (active),23.8 µM (active),–,–,–
COC(=O)C(N)Cc1ccc(Cl)cc1 (stereo not given),inactive,inactive,inactive,inactive,inactive,inactive,inactive,inactive,inactive,inactive,inactive,inactive,–,–,–
CC(N)=O,inactive,inactive,inactive,inactive,inactive,inactive,inactive,inactive,inactive,inactive,inactive,inactive,–,–,–
CCCCCC(O)CCCC(=O)O (stereo not given),inactive,inactive,inactive,inactive,inactive,inactive,inactive,inactive,inactive,inactive,inactive,inactive,–,–,–
